ChEMBL document CHEMBL1201862, “PubChem BioAssay data set” (2004)
Hit rate of the full screen: of about 53,000 […], about 4,900 (9.2%) were called active. Rule as the data show it: active = GI50 up to about 1.1 µM and inactive = higher. The entries come from a sample that favours actives as a whole. Potency and affinity values are given separately.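 48-hour exposure; five concentrations; linearly interpolated endpoints. GI50 marks 50% less growth.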

Tested on: NCI-H522
Experiment: NCI tumour cell line growth inhibition, 48 h

Substance	GI50
MERCURIC CHLORIDE, CHEMBL1374360	518 nM
DIBUTYLDICHLOROSTANNANE, CHEMBL1088184	130 nM
DICHLORODIPHENYLSTANNANE, CHEMBL1088185	1000 nM
